Consider 39 compounds from PubChem BioAssay (NCI).

Where “and” joins values, the source holds several entries; their conditions need not be identical. Identical values can stand only once. About 83,000 compounds went through this panel and 20% of them were active in at least one assay; those are over-represented in the sample as a whole.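 Each cell line was grown in a 96-well plate and treated with one concentration of compound for 48 hours. Values below 10 were considered active.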 A number with no mark means an inactive call. Calls of active or inactive are those of the source.

This assay deals with MDA-MB-468 breast. Put plainly: NCI-60 one-dose screen, 48 h (100 = growth as untreated, 0 = no growth, -100 = all killed). To be noted: 10 µM unless noted.
For `CN(C[C@H]1Cc2c(cccc2N2CCN(c3ncccn3)CC2)CN1)[C@H]1CCCc2cccnc21`, the growth is 37.6%.
As to `O=C(Nc1cccc(Cn2c(=O)[nH]c3ccc(Oc4ncccn4)cc3c2=O)c1)c1cc(Cl)cc(Cl)c1`, the growth was 50.5%.
With `Cn1c2ccc(Cl)cc2c2nn(C(=O)c3ccccc3)c(=O)nc21`, the growth is 103%.
As to `Nc1n[nH]c2cccc(C#Cc3cccc(NC(=O)c4cc(F)cc(C(F)(F)F)c4)c3)c12`, the growth is 92.2%.
In the case of `CC(C)CCOc1ccc(-c2n[nH]c(C(F)(F)F)c2-c2cncc(C#N)c2)c(O)c1`, the growth was -26.4% (active).
With `CCOC(=O)c1cn2ncnc(Oc3ccc(NC(=O)NCCN(C)C)c(Cl)c3)c2c1C`, the growth was 67.4%.
For `CCN(CC)CCOC(=O)c1cccnc1`, the growth is 94.9%.
As to `Cn1c(NCCc2ccc(O)c(O)c2)nc2c1c(=O)n(Cc1ccc(Cl)cc1)c(=O)n2C`, the growth was 19.4%.
Consider `C=C1C(=O)O[C@H]2[C@H]1CC/C(COC(=O)/C=C/c1c[nH]c3ccccc13)=C\CC[C@@]1(C)O[C@@H]21`, for which the growth was -78.1% (active).
For `Oc1ccc(N=Nc2ccccn2)c(O)c1`, the growth was -2.78% (active).
On to `Cn1cc(-c2csc(-c3cn(C(=O)OC(C)(C)C)c4ccccc34)n2)c2cccnc21`, for which the growth is -8.84% (active).
Under `Fc1ccc(CNc2c3ccccc3nc3ccccc23)cc1F` stands -10.7% (active); under `COc1ccc(Nc2nc(NCCNc3ccnc4cc(Cl)ccc34)nc(N3CCOCC3)n2)cc1`, 23.9%; under `O=C(Nc1ccccn1)[C@H](O)[C@@H](O)C(=O)N1CCOCC1`, 119%.
Regarding `O=C(Nc1cccc2[nH]c(C(F)(F)F)nc12)c1ccc(-n2cnnn2)cc1`, the growth is 80%.
For the compound `CC(=O)C1N=NCC1c1ccccc1` (centres undefined), the growth is 102%.
As to `O=C1OC(N(Cc2ccc(Cl)cc2)c2ccccc2)c2ccccc21` (centres undefined), the growth was 104%.
As for `CC(C)CC(NC(=O)C(CCCN=C(N)N)NC(=O)OCc1ccccc1)C(=O)NC(CNC(=O)/C=C/c1ccccc1)C(C)C` (centres undefined), the figure is 94.4%; as for `C/C(=N\NC(=O)C(C)SC(C)C(=O)N/N=C(\C)c1cccnc1)c1cccnc1` (centres undefined), 103%; as for `COC12C=C/C(=C(/C(=O)OCc3ccncc3)C(=O)CCCCCCCCC3(OC)C=C/C(=C(/C(=O)OCc4ccncc4)C(=O)CCCCCCCC1)O3)O2`, -39% (active).
Regarding `NS(=O)(=O)c1ccc(-n2cc(CN3CCCCC3)nn2)cc1`, the growth was 101%.
Consider `O=C(/C=C/c1cc(Cl)ccc1Cl)Nc1ncc(Cc2ccc(Cl)cc2)s1`, for which the growth is 23.8%.
As for `CCN(CC)CCNC(=O)c1ccc(NCN2C(=O)NC(c3ccccc3)(c3ccccc3)C2=O)cc1`, the growth is 101% and 111%.
Under `COc1ccccc1-c1c(-c2ccc(Cl)cc2)c2cc3c(cc2[nH]c1=O)OCCO3` stands 62.7%.
For the compound `Cn1c(/C=C(\C#N)c2cccc(C(F)(F)F)c2)nc2c(N3CCOCC3)nc(Cl)nc21`, the growth was -40.3% (active).
Under `COc1ccc(Cn2nc(-c3ccccc3)c3c2CCc2cnoc2-3)cc1` stands 43.1%; under `COc1cc(C2C(C#N)=C(N)OC3=C2C(=O)c2ccccc2C3=O)cc(OC)c1O` (centres undefined), 106%.
As for `C#CCOc1cccc(Nc2ncc3ncn(C4CCN(C(=O)CCl)C4)c3n2)c1` (centres undefined), the figure is 24.5% [6.25 µM].
For the compound `ClC1=NC(Cl)C(Cl)=N/C1=N\c1ncn[nH]1` (centres undefined), the growth is -61.6% (active).
For `CCC1=Cc2c(OC)cccc2OC12C=Cc1c(OC)cccc1O2` (centres undefined), the growth was 54%.
On to `CCCCCc1ccc(C)cc1OC(=O)CCl`, for which the growth is 110%.
For `Cc1nc2sc(C(=O)Nc3cccc4ccccc34)c(N)c2cc1C(=O)c1ccccc1`, the growth is 5.45% (active).
As for `COc1ccc2c(c1)O/C(=C\c1ccc([N+](=O)[O-])s1)C2=O`, the growth was -1.9% (active).
Under `O=C(CSc1nnc(-c2ccc(Cl)cc2)o1)Nc1ccc(C(=O)/C=C/c2ccccc2)cc1` stands 98.7%.
Regarding `COc1ccc(-c2nn(-c3cccc(Cl)c3)cc2/C=C2\C(=N)N(c3ccccc3)N=C2N)cc1`, the growth was 57.6%.
With `CCCn1cnc2c(c1=N)C(c1ccc(F)cc1)c1sc3c(F)cccc3c1O2` (centres undefined), the growth is 58.4%.
Consider `O=C(c1ccc(O)c(C(=O)N2Cc3ccc(OCCC[P+](c4ccccc4)(c4ccccc4)c4ccccc4)cc3C2)c1)N1Cc2cccc(F)c2C1`, for which the growth is 2.97% (active).
Consider `COC(=O)[C@]12CC[C@@H](C(/C=C/c3cccnc3)=N/O)[C@@H]1[C@H]1CC[C@@H]3[C@@]4(C)CC(=C/c5cccnc5)/C(=N/O)C(C)(C)[C@@H]4CC[C@@]3(C)[C@]1(C)CC2`, for which the growth was 13.1%.
As to `COc1cc(/C=C2\CCCC3=C2NC(C)=NC3c2cc(OC)c(OC)c(OC)c2)cc(OC)c1OC` (centres undefined), the growth is -4.61% (active).
